Screens deposited in PubChem BioAssay by several laboratories.
LEDGF integ inh: blocks HIV-1 LEDGF/p75-dependent DNA integration. TR-FRET IN-LEDGF/p75 DNA integration, Eu/Cy5. inhibition, % at 3.7 µM. hit rate 0.64% among 370,000;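 active = inhibition above the screen-wide mean plus 3 SD, cut at about 13% in these data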;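 note: signal is the Cy5 over europium emission ratio at 671 and 618 nm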
DNMT1 block: inhibitors of human DNMT1; inhibition (reported as % activation of signal), % at 10 µM; AID 588458; P26358; hit rate 0.83% among 360,000; DNMT1 molecular beacon, Hinp1I cleavage, fluorescence; in the data active = inhibition above about 50%
Target sequence (P26358 504-1616 limits assumed): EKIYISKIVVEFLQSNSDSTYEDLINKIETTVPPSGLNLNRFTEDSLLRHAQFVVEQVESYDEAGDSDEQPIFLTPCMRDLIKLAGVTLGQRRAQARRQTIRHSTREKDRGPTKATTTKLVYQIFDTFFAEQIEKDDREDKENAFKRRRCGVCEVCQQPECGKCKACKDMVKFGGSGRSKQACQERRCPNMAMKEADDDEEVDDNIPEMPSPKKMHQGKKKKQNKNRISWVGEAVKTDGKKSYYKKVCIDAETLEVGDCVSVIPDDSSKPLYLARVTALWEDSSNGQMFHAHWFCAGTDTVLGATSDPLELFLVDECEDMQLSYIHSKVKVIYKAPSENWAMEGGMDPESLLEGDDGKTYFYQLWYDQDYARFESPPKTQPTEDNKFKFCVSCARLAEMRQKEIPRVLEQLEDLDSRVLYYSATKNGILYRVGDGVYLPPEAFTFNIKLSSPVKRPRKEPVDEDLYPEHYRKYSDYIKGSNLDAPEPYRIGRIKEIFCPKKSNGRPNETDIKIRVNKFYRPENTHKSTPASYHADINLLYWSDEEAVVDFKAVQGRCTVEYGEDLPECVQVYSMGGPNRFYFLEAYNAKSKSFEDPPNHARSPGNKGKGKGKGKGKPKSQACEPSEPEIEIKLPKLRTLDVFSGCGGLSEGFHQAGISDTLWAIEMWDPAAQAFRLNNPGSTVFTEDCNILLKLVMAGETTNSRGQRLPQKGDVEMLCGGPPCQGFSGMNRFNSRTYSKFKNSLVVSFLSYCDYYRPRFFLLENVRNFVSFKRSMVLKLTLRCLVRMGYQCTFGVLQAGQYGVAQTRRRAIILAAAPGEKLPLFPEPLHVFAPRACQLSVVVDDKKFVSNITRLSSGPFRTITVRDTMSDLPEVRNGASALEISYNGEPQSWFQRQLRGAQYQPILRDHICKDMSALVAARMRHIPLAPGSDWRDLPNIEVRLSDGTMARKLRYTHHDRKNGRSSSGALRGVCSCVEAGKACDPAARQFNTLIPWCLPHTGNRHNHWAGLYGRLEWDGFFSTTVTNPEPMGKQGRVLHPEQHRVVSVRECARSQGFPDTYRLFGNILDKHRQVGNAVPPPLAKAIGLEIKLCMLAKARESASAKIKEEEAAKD
UHRF1 binding: blocks human UHRF1 binding to methylated DNA. UHRF1 binding to methylated oligo, TR-FRET. hit rate 0.75% among 370,000. Q96T88. inhibition, % at 4.4 µM; in the data active = inhibition above about 21%;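 note: UHRF1 SRA domain binding a hemimethylated CpG hairpin DNA probe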
rCAG binder-1: molecules binding r(CAG) RNA repeats; r(CAG) RNA repeat, TO-PRO-1 dye displacement fluorescence; AID 651821; inhibition, % at 3 µM; hit rate 1.3% among 370,000;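 active = inhibition above the plate cutoff, the mean of all test compounds on that plate plus 3 SD, cut at about 35% in these data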;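 note: higher means more dye released from RNA so lower well fluorescence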
MBD2 inh: MBD2-methylated oligo binding inhibition; Q9UBB5; TR-FRET, MBD2 binding to methylated oligonucleotide; inhibition, % at 4.4 µM; hit rate 0.31% among 370,000; in the data active = inhibition above about 13%
PG9 Ab binder: binds the HIV-1 gp120 antibody PG9; AID 624416; inhibition, % at 6.7 µM; hit rate 0.43% among 360,000; TR-FRET gp120-PG9 antibody binding; in the data active = inhibition above about 8.5%
rCAG bind conf: r(CAG) RNA repeat binding, confirmation. TO-PRO-1 dye displacement fluorescence. inhibition, % at 3 µM. AID 652065. shares compounds with rCAG binder-1. hit rate 70% among 4,300;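 active = inhibition above a per-plate cutoff, the mean inhibition of sample wells plus 3 SD, cut at about 35% in these data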;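 note: loss of TO-PRO-1 fluorescence as compound displaces dye from 1x1 AA loop RNA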
DNA CAG counter: counter-screen for rCAG RNA binders: DNA CAG dye complex inhibitors; shares compounds with rCAG binder-1; d(CAG) DNA oligo TO-PRO-1 dye displacement, fluorescence; inhibition, % at 3 µM; hit rate 94% among 4,300; AID 652068;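 active = inhibition above its plate's cutoff, the mean test-well inhibition plus 3 SD, cut at about 4.8% in these data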;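 note: hits displace the dye from DNA and so lower well fluorescence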
DNA CAG DR: DNA CAG dye complex inhibition, dose response counter-screen | shares compounds with rCAG binder-1 | DNA CAG/GTC duplex TO-PRO-1 dye displacement fluorescence | IC50, µM | hit rate 20% among 250; in the data active = IC50 below about 10 µM
dCAG TOPRO ctr: inhibits DNA CAG/GTC TO-PRO-1 complex, rCAG binder counter-screen; hit rate 80% among 30; AID 720649; IC50, µM; d(CAG) DNA duplex TO-PRO-1 dye displacement, fluorescence; shares compounds with rCAG binder-1
rCAG binder-2: molecules binding r(CAG) RNA repeats, late stage dose response; shares compounds with rCAG binder-1; r(CAG) RNA TO-PRO-1 dye displacement, fluorescence; IC50, µM; hit rate 100% among 30; AID 720651
A number is an active result; – = inactive; · = no result shown. Compounds with a hit are over-represented: about 3.5% of the library has one in this group of screens. Unless noted, the rule behind the calls is not given here.

SMILES	LEDGF integ inh	DNMT1 block	UHRF1 binding	rCAG binder-1	MBD2 inh	PG9 Ab binder	rCAG bind conf	DNA CAG counter	others
OC(c1ccccc1)(c1nc(/C=C/c2ccccc2)cs1)C(F)(F)F (stereo unspecified)	–	–	–	–	–	–	·	·
CCC(c1nnnn1-c1ccc2c(c1)OCCO2)N1CCN(C)CC1 (stereo unspecified)	–	·	–	–	–	–	·	·
CC(C)(Sc1ccc(CCN(CCCCC2CCCCC2)C(=O)NC2CCCCC2)cc1)C(=O)O	–	–	–	49	–	–	55	17	DNA CAG DR=–
COc1ccc(Cl)cc1NC(=S)N1CCCCCC1	–	–	–	–	–	–	·	·
CCc1nnn2c1Cn1c3ccccc3c(=O)n1[C@@H](C)C2	–	·	–	–	–	·	·	·
CS(=O)(=O)c1ccc2nc(NC(=O)Nc3ccc(Cl)cc3)sc2c1	–	–	–	60	–	–	54	34
O=C(O)c1cccc(NC(=S)N/N=C/c2ccccc2OCc2cccc(Br)c2)c1	–	–	–	77.3	–	–	78.8	44.6
CCc1ccc(Nc2nnc(SCC(=O)NC(=O)c3cccn3C)s2)cc1	–	–	–	–	–	–	·	·
C[C@H]1[C@@H](NCC2CCCCC2)CC[C@@]23CCCN2C(=O)CCC[C@@H]13	–	·	–	·	–	·	·	·
Cc1ccsc1C(=O)N1CCN(c2ncccn2)CC1	–	–	–	–	–	–	·	·
O=C(O)c1cccc(CSc2nc(-c3ccc(Cl)cc3)cc(C(F)(F)F)n2)c1	–	–	–	68	–	–	71	33	DNA CAG DR=–
O=S(=O)(Nc1ncnc2c1oc1ccccc12)c1ccc(Cl)s1	–	–	–	36	–	–	–	–
COc1ccc(C2=NOC(C(=O)Nc3cccc(O)c3)C2)cc1 (stereo unspecified)	–	–	–	–	–	–	·	·
O=C(Nc1ccccc1Cl)c1ccn[nH]1	–	–	–	–	–	–	·	·
O=C1/C(=C\c2ccc(O)c(O)c2)SC(=S)N1Cc1ccccc1	–	–	–	64.0	–	–	68.6	38.4
O=C(O)c1ccc(NNC(=S)Nc2cc(C(F)(F)F)ccc2Cl)cc1	–	–	–	39.4	–	–	–	4.7
O=C(NCc1ccccc1)C1=C[C@@H](c2ccc(Br)cc2)C[C@@H](OCCCCO)O1	–	–	–	–	–	–	·	·
CCC(=O)Nc1c2c(nn1-c1ccc(OC)cc1)CS(=O)C2 (stereo unspecified)	–	–	–	–	–	–	·	·
CCOC(=O)c1sc(NC(=O)CN2C(=O)NC3(CC(C)CC(C)(C)C3)C2=O)cc1C (stereo unspecified)	–	–	–	–	–	–	·	·
CCN(CC)C(=O)CC[C@H]1CC[C@]2(CCCN(S(=O)(=O)c3ccccc3)C2)O1	–	·	–	–	–	·	·	·
N#Cc1nc2ccccc2n1OCc1ccccc1	–	–	–	–	–	–	·	·
Cc1nc2ccc(-c3nc4ccccc4o3)cc2[nH]1	–	–	–	–	–	–	·	·
Cc1c(CCC(=O)N[C@@H](C)C(=O)O)c(=O)oc2cc3occ(-c4ccccc4)c3cc12	–	–	–	36	–	–	45	9.8
Cc1ccc([C@H]2C[C@H](n3cc(C4CC4)nn3)[C@@H](O)CN2C(=O)c2cccs2)cc1	–	–	–	–	–	–	·	·
CCn1c(COc2cccc(C)c2)nnc1SCC(=O)CC(=O)Nc1ccccc1OC	–	–	–	37	–	–	–	4.6
SMILES	LEDGF integ inh	DNMT1 block	UHRF1 binding	rCAG binder-1	MBD2 inh	PG9 Ab binder	rCAG bind conf	DNA CAG counter	others
Cc1cccc(N(CC(=O)N/N=C/c2ccc(C(=O)O)cc2)S(=O)(=O)c2ccccc2)c1C	–	–	–	48.8	–	–	–	10.6
O=C(COc1ccccc1/C=C1\SC(=S)NC1=O)Nc1ccc(F)cc1	–	–	–	39.0	–	–	71.0	31.6	DNA CAG DR=–;dCAG TOPRO ctr=2.79;rCAG binder-2=1.06
CCc1ccc(S(=O)(=O)/N=C2\C=C(NS(=O)(=O)c3ccccc3)C(=O)c3ccccc32)cc1	–	–	–	58.8	–	–	88.9	66.5
C=CC[C@@H](CC(=O)NCCO)C(=O)NC[C@H](OC(=O)[C@@H](CC=C)CC(=O)OC(C)(C)C)c1ccccc1	–	–	–	–	–	–	·	·
CCN(CC)c1ccc(C(=C2C=CC(=[N+](CC)CC)C=C2)c2ccc(S(=O)(=O)O)cc2S(=O)(=O)[O-])cc1	–	–	–	46	–	–	58	18
CC(C)(Oc1ccc(Cl)cc1)C(=O)NC1=NN(c2ccccc2)C(=O)C1	–	–	–	74	–	–	–	12
O=C(NC1=N[C@@]2(C=C3CCCCC3n3c(=O)n(-c4ccccc4)c(=O)n32)[C@H](Cc2ccccc2)N1Cc1ccccc1)c1ccccc1 (stereo partly specified)	–	·	–	56	–	·	53	20
CCOC(=O)c1c(NC(C)=O)sc(/C(C)=N/Nc2ccc(C(=O)O)cc2)c1C	–	–	–	40	–	–	–	–
N#C/C(=C\c1ccc(OCc2ccc(C(=O)O)cc2)cc1)C(=O)NCc1ccccc1	–	–	–	41	–	–	–	5.9
O=C1NC(=O)C(=Cc2ccccc2[N+](=O)[O-])S1	–	–	–	–	–	–	·	·
COc1cccc(CC2(CO)CCCN(Cc3ccccc3Cl)C2)c1 (stereo unspecified)	–	–	–	–	–	–	·	·
CC(C)(C)c1ccc(-c2nnc(SCC(=O)Nc3ccc(S(=O)(=O)Nc4nccs4)cc3)n2-c2ccc(Cl)cc2)cc1	–	·	–	61.3	–	·	61.7	26.5
O=[N+]([O-])c1ccc(S(=O)(=O)Nc2ccc(-c3ccccc3)cc2)cc1	–	–	–	45	–	–	35	8.7
COc1cc(/C=N/N=C2/NC(=O)C(CC(=O)O)S2)ccc1OCc1cccc(Cl)c1 (stereo unspecified)	–	–	–	43.5	–	–	–	5.5
CC(C)c1ccc(/C=N/NC(=O)C2CCCC2)cc1	–	–	–	–	–	–	·	·
CC1(c2nnnn2Cc2ccccc2)CCC(=O)N1CCOc1ccccc1 (stereo unspecified)	–	·	–	–	–	–	·	·
NC(=O)c1c(N)[nH]c(C(=O)c2ccccc2)c1-c1ccccc1C(F)(F)F	–	·	–	·	–	·	·	·
CCCC[C@H](CCCc1ccc(F)cc1)CCC(=O)N(c1ccccc1)c1ccccc1	–	·	–	–	–	·	·	·
Cc1nc(-c2ccc(S(=O)(=O)Nc3ccc(Br)cc3Cl)s2)cs1	–	–	–	74	–	–	66	27
